Reference: PubChem BioAssay AID463173 (ICCB-Longwood Screening Facility, Harvard Medical School, 2010)
In all, about 52,000 compounds went through this assay and about 1,700 (3.3%) were called active. The sample holds actives, similar compounds and a random draw of the others, so the mix is not that of the screen. No stated cut-off is given here; in the data, active means survival mostly below about 52% (no sharp cut-off); inactive means mostly above about 56%.

Test system: Wild type
Experiment: S. aureus survival, RN4220 and DeltatarO strains – OD600, teichoic acid synthesis inhibitors, primary screen (AID 463173)
Details: S. aureus RN4220 wild type/DeltatarO growth, OD600, 18 h, hits give low values, screened at 18.75 µg/mL (by protocol)

| SMILES | survival |
| --- | --- |
| COc1ccc2nc(SCC(O)c3cccc(Br)c3)[nH]c2c1 (stereo unspecified) | 84% (inactive) |
| Cc1ccccc1C(=O)NC1CCN(CC(=O)NC(C)(C)C)CC1 | 100% (inactive) |
| COc1ccc(-c2noc(CN3CCN(c4ccccc4OC)CC3)n2)cc1OC | 83% (inactive) |
| CCC(=O)N1CCc2cc(S(=O)(=O)CCC(=O)N3CCN(c4cccc(C)c4)C(C)C3)ccc21 (stereo unspecified) | 83% (inactive) |
| COc1ccc(CNc2nc(-c3ccc(OC)c(OC)c3)cc(C(F)(F)F)n2)cc1 | 27% (inactive) |
| COc1ccc(CC2C(=O)Nc3ccc(Br)cc32)cc1OC (stereo unspecified) | 75% (inactive) |
| CCc1cccc(NC(=O)CCNS(=O)(=O)c2ccc3c(c2)CCN3C(C)=O)c1 | 76% (inactive) |
| Cc1cccc(Nc2sc(C(=O)c3ccc(Cl)cc3)c(N)c2C(N)=O)c1 | 45% (inactive) |
| COC(=O)c1cc(-c2ccccc2)sc1N | 116% (inactive) |
| CCCCCc1ccc(-c2ccc(C(=O)Oc3ccc(C(=O)OC)cc3)cc2)nc1 | 74% (inactive) |
| COc1ccccc1OC(C)C(=O)NCC1(N2CCOCC2)CCCCC1 (stereo unspecified) | 87% (inactive) |
| O=C(COc1ccccc1)NS(=O)(=O)c1ccc(N=NN2CCOCC2)cc1 | 105% (inactive) |
| COc1ccccc1-c1ccnc2c(-c3ccc(Br)cc3)c(C)nn12 | 77% (inactive) |
| CC(C)(C)n1cnc2cc(NS(=O)(=O)c3ccccc3)ccc21 | 112% (inactive) |
| CCCc1nn2c(=O)cc(COC(=O)c3ccccc3NC(=O)c3ccc(OCC)cc3)nc2s1 | 22% (inactive) |
| CCOC(=O)c1c(Nc2cccc(C(=O)OC)c2)nnc(-c2ccccc2)c1-c1ccccc1 | 19% (inactive) |
| Cc1cc(C)cc(NC(=O)c2cc(C)nc3c2c(C)nn3-c2ccccc2)c1 | -6% (active) |
| COc1ccc(C)cc1NC(=O)Cn1c(=O)oc2cc(S(=O)(=O)N3CCCCC3)ccc21 | 94% (inactive) |
| CC(=O)c1ccc(NC(=O)Cn2cc3c(n2)CCCC3)cc1 | 82% (inactive) |

| SMILES | survival |
| --- | --- |
| O=C(Cn1ccc2cc(S(=O)(=O)N3CCCCCC3)ccc21)NCc1ccccc1Cl | 73% (inactive) |
| COc1ccc(Cc2nc3ccccc3n2Cc2ccccc2F)cc1 | 23% (active) |
| COc1cc(N(C(=O)c2ccco2)C(C(=O)NC2CCCC2)c2ccc(C)cc2)ccc1-n1cnnn1 (stereo unspecified) | 105% (inactive) |
| Cc1ccc(CN2C(=O)c3ccccc3CC2(C)C(=O)NC2CCCCC2)cc1 (stereo unspecified) | 84% (inactive) |
| O=C(O)CSc1nc2ccccc2nc1N1CCCCC1 | 62% (inactive) |
| O=C(NC1CCCCC1)C(c1ccco1)N(C(=O)C1COc2ccccc2O1)c1cccc(F)c1 (stereo unspecified) | 132% (inactive) |
| Cc1ccc(Cl)cc1N1CCN(C(=O)c2c(C)oc3ncnc(N4CCOCC4)c23)CC1 | 69% (inactive) |
| CCc1ccc(C(=O)NC2=NC(c3ccccc3F)CC(=O)N2)cc1 (stereo unspecified) | 166% (inactive) |
| COc1ccccc1OC(C)C(=O)N1CCC(c2nc3ccccc3s2)CC1 (stereo unspecified) | -2% (active) |
| CCOC(=O)c1cnc2ccc(OC)cc2c1Nc1ccc(OCc2ccccc2Cl)cc1 | 6% (active) |
| COC(=O)c1sc2cccc(F)c2c1S(=O)(=O)Nc1ccc(N(C)C)cc1 | 53% (inactive) |
| CCOc1ccc(N(CC(=O)Nc2ccccc2)S(C)(=O)=O)cc1 | 110% (inactive) |
| COc1ccc(-c2nc3ccccc3o2)cc1NC(=O)C(C)(C)Oc1ccc(Br)cc1 | 0% (active) |
| Cc1cccn2c(=O)c(C(=O)N3CCN(c4ccc(Cl)cc4)CC3)cnc12 | 87% (inactive) |
| CCOC(=O)C(C)(C)Sc1nnc(COc2ccccc2)n1CC | 100% (inactive) |
| Cc1ccc(C)c(N2CCN(CCCNC(=O)Nc3ccc(Cl)cc3)CC2)c1 | -6% (active) |
| Cc1cc(C)cc(NC(=O)CSc2nc3c(cnn3-c3ccc(F)cc3)c(=O)[nH]2)c1 | 65% (inactive) |
| COC(=O)c1ccc(Cn2c(SCc3ccccc3F)nc3ccncc32)cc1 | 74% (inactive) |
| COc1ccc(NCc2nnc3n2CCCCC3)c(OC)c1 | 73% (inactive) |

| SMILES | survival |
| --- | --- |
| COc1ccc(CNC(=O)c2ccc3c(c2)N(C)C(=O)C2CCCCN32)cc1OC (stereo unspecified) | 59% (inactive) |
| Cc1ccc(-n2nc(CO)c(C(=O)NCCC(C)C)n2)cc1C | 116% (inactive) |
| COc1ccc(OC)c(S(=O)(=O)Nc2cc3c(C(C)=O)c(C)oc3c3ccccc23)c1 | 69% (inactive) |
| CCC(C(=O)NCCc1ccc(Cl)cc1)n1ccc2cc(S(=O)(=O)N3CCCCC3)ccc21 (stereo unspecified) | 101% (inactive) |
| COc1ccccc1C(=O)n1nc(-c2ccccc2)nc1NCc1ccc(Cl)cc1 | 66% (inactive) |
| Cc1ccc(C)c(NC(=O)Cn2ncc3c([nH]c4ccccc43)c2=O)c1 | 45% (inactive) |
| Cc1ccc(-c2c(CN3CCN(c4cccc(C)c4)C(C)C3)csc2C)cc1 (stereo unspecified) | 90% (inactive) |
| CCCOC(=O)c1ccc(Nc2c(C(=O)OCC)cnc3c(C)cc(Cl)cc23)cc1 | 4% (active) |
| O=C(Cn1nc(-c2ccc(Cl)cc2)c2ccccc2c1=O)Nc1cccc(C(F)(F)F)c1 | 71% (inactive) |
| CCc1ccc(-c2nc(CN3CCCC(C(=O)N4CCN(c5cc(Cl)ccc5C)CC4)C3)c(C)o2)cc1 (stereo unspecified) | 84% (inactive) |
| CCn1c2ccccc2c2cc(CN3CCN(Cc4ccccc4F)CC3)ccc21 | 4% (active) |
| NC(=O)CSc1ncc2c(n1)-c1ccccc1N(Cc1cccc(F)c1)S2(=O)=O | 73% (inactive) |
| CCCC(=O)C1=C(c2ccc(C)cc2)N(C(=O)CCC)n2cnnc2S1 | 134% (inactive) |
| Cc1cc(C)cc(Nc2cc(-c3ccccc3)nc(C)n2)c1 | 10% (active) |
| O=C(COCc1cc(-c2cccs2)on1)N1CCN(c2ccccc2)CC1 | 68% (inactive) |
| COc1cccc(-n2ccnc2SCC(=O)Nc2c(C)cc(C)cc2C)c1 | 113% (inactive) |
| CCCCN(c1ccccc1)c1ncnc2c1cnn2-c1cccc(C)c1 | 68% (inactive) |
| CCS(=O)(=O)N1CC(=O)N(c2ccccc2C)C(C)(C(=O)NC2CCCCC2)C1 (stereo unspecified) | 82% (inactive) |
